Assay outcomes deposited in PubChem BioAssay by National Center for Advancing Translational Sciences (NCATS).
HT1080-NT tox: qHTS for induction of synthetic lethality in tumor cells producing 2HG: qHTS for the HT-1080-NT fibrosarcoma cell line; hit rate 1.6% among 360,000; Potency, µM (series often up to 46.1 µM), for inactives: at the top dose activity, negative = less viability, hits mostly cytotoxic; HT-1080-NT fibrosarcoma viability, CellTiter-Glo ATP luminescence, 48 h;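 note: NT is the 2HG producing partner of a matched IDH1 knockdown line; potency is the fitted concentration of half-maximal effect; 0% = DMSO-treated cells and -100% = media-only wells without cells; nearly all actives have a fitted effect of over 55% in size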
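Compounds were tested in concentration-response format on HT-1080-NT cells for 48 hours at 37 degrees C. Cell viability came from CellTiter-Glo luminescence; curves were classified by r2, response magnitude and activity.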
DT40 TDP1 no CPT: qHTS for Inhibitors of human tyrosyl-DNA phosphodiesterase 1 (TDP1): qHTS in cells in absence of CPT. Potency, µM (doses to about 46.2 µM), for inactives: at the highest dose activity change, negative = growth inhibition, hits mostly inhibitors. hit rate 15% among 420,000. AID 686978, 2013. DT40 Tdp1-/- hTDP1 cells, no CPT, ATP luminescence, 48 h; note: potency is the fitted concentration of half-maximal effect; nearly all actives have a fitted effect of over 55% in size
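Luminescent ATP content (CellTiter-Glo) served as the growth readout. Knockout chicken DT40 cells expressing human TDP1 were exposed to compounds without camptothecin for a minimum 48 hr at 37 °C.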
IL1B secr inh: qHTS for Inhibitors of Inflammasome Signaling: IL-1-beta AlphaLISA Primary Screen; THP-1 LPS/ATP IL-1B secretion, AlphaLISA, 16 h; hits give low values; activity change, % at 57.5 µM; hit rate 4.7% among 360,000; in the data active = activity change below about -50%; inconclusive = mostly about -30% to -49%
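Secreted IL-1B measured by AlphaLISA bead assay after 16 h compound exposure of THP-1 cells; compounds (final up to 57.5 uM) added 1 h before LPS (250 ng/mL) and ATP (1.25 mM) stimulation; lower signal means less secretion.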
TDP1 cell CPT: qHTS for Inhibitors of human tyrosyl-DNA phosphodiesterase 1 (TDP1): qHTS in cells in presence of CPT; chicken DT40 Tdp1-/-;hTDP1 cells + 20 nM CPT, ATP luminescence, 48 h; Potency, µM (titrated, usually from 46.2 µM), inactives show at the highest dose activity change, negative = growth inhibition, usual class: inhibitors; hit rate 12% among 420,000; note: potency is the fitted concentration of half-maximal effect; nearly all actives have a fitted effect of over 55% in size
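Chicken DT40 Tdp1-/- cells complemented with human TDP1, 400 cells/well, exposed to compounds plus 20 nM camptothecin for at least 48 h at 37 C; viability read as ATP content by CellTiter-Glo luminescence.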
HT1080 IDH1KD tx: qHTS for induction of synthetic lethality in tumor cells producing 2HG: qHTS for the HT-1080-IDH1KD cell line; HT-1080 IDH1 knockdown viability, ATP luminescence, 48 h; Potency, µM (highest dose often 46.1 µM), for inactives: at the top dose activity, negative = toxicity, most hits filed as cytotoxic; hit rate 2% among 360,000;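 note: potency is the fitted concentration of half-maximal effect; 0% = DMSO wells and -100% = cell-free medium wells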
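CellTiter-Glo luminescence after 48 h compound exposure at 37 degrees C of IDH1-knockdown HT-1080 cells in 5% FBS RPMI. %Activity scaled between DMSO wells and cell-free media wells, with curves fitted and assigned curve classes.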
Starred values were filed as active, the others as inactive; i = inactive; ? = inconclusive; · = no result shown. Most compounds without a hit are left out; they make up all but 19% or so of the library. Unless noted, calls come from the whole dose curve; as a rule, active = well fitted curve in the direction sought with a large enough effect; inconclusive = small, poorly fitted or top-dose-only effect, or another doubt; inactive = no such curve, though single readings can be large; an effect the other way counts as inactive or inconclusive. Unless noted, % is set by controls: 0 for no effect and ±100 for the full control effect.

SMILES	HT1080-NT tox	DT40 TDP1 no CPT	IL1B secr inh	TDP1 cell CPT	HT1080 IDH1KD tx
Cc1csc(-c2nc3ccccc3n2C(C)c2nc3ccccc3[nH]2)c1 (stereo unspecified)	-20%	?	-6	?	-6%
COP(=O)(c1ccc(N(C)C)cc1)C(O)c1ccccc1 (stereo unspecified)	23%	0%	-22	6%	-2%
CCc1ccc(-c2cc(C)no2)cc1S(=O)(=O)NCCN1CCC(C)CC1	-28%	?	?	?	-23%
COc1ccc(NC(=O)C2Cc3c(-c4ccc5c(c4)OCO5)ccnc3O2)cc1OC (stereo unspecified)	?	8.2µM*	-7	9.2µM*	16µM*
CC(C)N(Cc1ccccc1)C(=O)CN1C(=O)COc2ccc(S(=O)(=O)N3CCCCCC3)cc21	-12%	13µM*	-21	15µM*	-5%
O=C1NC(=Nc2ccccc2Cl)S/C1=C\c1cc([N+](=O)[O-])ccc1O	-2%	-13%	-26	-8%	-2%
COc1ccc(Nc2ncc(C(=O)Nc3ccc(F)cc3F)c3ccccc23)cc1	·	18µM*	·	13µM*	·
Cc1cc2c(cc1S(=O)(=O)NCc1ccc(F)cc1)OCC(=O)N2	·	-15%	·	-19%	·
CCOC(=O)C1CCN(S(=O)(=O)c2cc(Br)cc3c2N(C(=O)C2CC2)CC3)CC1	-4%	-12%	19	?	0%
Cc1ccc(N2C(=O)C3N=NN(CC(=O)N4N=C(c5ccccc5)CC4c4ccccc4)C3C2=O)cc1 (stereo unspecified)	3%	-5%	11	5%	-1%
CCOc1ccc(C2CC(c3cccc(C)c3)n3ncnc3N2)cc1 (stereo unspecified)	4%	23µM*	-12	13µM*	-7%
Cc1cc2c(n1-c1ccc(C(=O)NCc3ccccc3Cl)cc1)CCCC2	·	18µM*	·	23µM*	·
C=C[C@]1(C)C[C@@H](OC(=O)CSCCN(CC)CC)[C@]2(C)[C@H](C)CC[C@]3(CCC(=O)[C@H]32)[C@@H](C)[C@@H]1O	·	3µM*	·	7.5µM*	·
COc1ccc(N2CCN(C(=O)CSc3nnc(-c4cccnc4)n3-c3ccc(F)cc3)CC2)cc1	-4%	21µM*	-18	?	11%
CC(=O)c1ccc(N2CCN(C(=O)Nc3ccc(C(C)C)cc3)CC2)cc1	?	16µM*	-26	?	?
COc1ccccc1/C=C/C=N/n1c(-c2n[nH]c3c2CCC3)n[nH]c1=S	-2%	13µM*	-23	?	?
O=C(O)/C=C/C(=O)Nc1ccc(Cc2ccc(NC(=O)/C=C/C(=O)O)cc2)cc1	14%	7%	3	12%	10%
CCCCN(CC)Cc1ccc(CNC(=O)Nc2ccc(OCC)cc2)o1	6%	?	-7	?	-10%
COC(=O)c1sc2cccc(F)c2c1S(=O)(=O)NCc1ccccc1Cl	·	-12%	·	20%	·
O=C(CSc1nc(Nc2ccccc2)nc(N2CCOCC2)n1)Nc1cccc([N+](=O)[O-])c1	-11%	?	?	?	-7%
COc1ccc(S(=O)(=O)N(C)C[C@H]2Oc3ncc(C#CC4(O)CCCC4)cc3C(=O)N([C@@H](C)CO)C[C@@H]2C)cc1	-1%	?	-28	9.2µM*	-2%
COc1ccc(-c2csc3ncnc(N4CCN(c5ccccc5O)CC4)c23)cc1	1%	16µM*	-18	?	-5%
CCCN(CCC)CCCNC(=O)C1CCN(S(=O)(=O)c2cccc3nsnc23)CC1	8%	6%	1	8%	2%
CCCCNC(=O)C1c2ccccc2OCC(=O)N1Cc1cccnc1 (stereo unspecified)	18%	-23%	11	5%	12%
CC1COCC(C)N1C1=C(Cl)C(=O)c2ccccc2C1=O (stereo unspecified)	-26%	1.5µM*	?	0.65µM*	18µM*
SMILES	HT1080-NT tox	DT40 TDP1 no CPT	IL1B secr inh	TDP1 cell CPT	HT1080 IDH1KD tx
COc1ccc(C(=O)OC(C)C(=O)NC2CCCc3ccccc32)cc1OC (stereo unspecified)	4%	-16%	-52*	-30%	-1%
CC1CCN(CCCNC(=O)CCc2nnc3n(CCc4ccccc4)c(=O)c4ccccc4n23)CC1	3%	16µM*	?	?	29%
Cc1ccc(Sc2cc(NCCCO)c([N+](=O)[O-])c3nonc23)cc1	5%	2.9µM*	-17	2.3µM*	5%
O=C(NC1CCN(Cc2ccccc2)CC1)C1CCN(S(=O)(=O)c2ccccc2)CC1	5%	?	9	-28%	3%
CNC(=O)c1csc(-c2ccc(C)cc2)n1	1%	7%	-16	-9%	-1%
C[C@H]1CN([C@@H](C)CO)C(=O)CCCn2cc(nn2)CO[C@@H]1CN(C)S(=O)(=O)c1cccc(F)c1	-3%	-5%	35	-17%	4%
Oc1ccc(-c2cnc(-c3ccc(O)cc3)nc2)cc1	?	?	-19	3%	0.21µM*
FC(F)(F)c1cccc(NCc2n[nH]c(=S)n2C2CCCCC2)c1	-8%	13µM*	-14	?	-3%
COc1ccc(NC(=S)/N=C(\N)Nc2nc(C)c3ccc(C)cc3n2)cc1	-9%	?	0	18µM*	-8%
COc1ccc(C(c2nnnn2CC2CCCO2)N2CCN(c3ccccc3)CC2)cc1 (stereo unspecified)	7%	4%	-22	11%	9%
O=C(CSc1nc2[nH]ncc2c(=O)[nH]1)NCCc1ccccc1	2%	-8%	4	-8%	1%
Cc1cc(C)nc(N2CCC(C(=O)Nc3ccc(Oc4ccccc4)cc3)CC2)n1	6%	8.2µM*	23	5.8µM*	5%
CC(C)CC(=O)Nc1nc(-c2ccc(S(=O)(=O)N3CCOCC3)cc2)cs1	?	16µM*	i	13µM*	-13%
O=C(N/N=C/c1ccc(-c2cccc([N+](=O)[O-])c2)o1)c1cccs1	-5%	-25%	35	22%	8%
